CHX counter: Cycloheximide Counterscreen for Small Molecule Inhibitors of Shiga Toxin. max response, %. 300,000 tested, 12% active. cell reporter, cycloheximide protein synthesis inhibition counterscreen; in the data active = max response mostly above about 13%, no sharp cut-off; inactive = mostly below about 14%; note: read at 38.3 µM for the half of the compounds with a filed dose; 0% is about no effect
Lassa entry inh: qHTS for Inhibitors of binding or entry into cells for Lassa Virus; Lassa virus pseudotype entry inhibition, cell reporter; Potency, µM (doses to about 37.9 µM), inactives show top-dose activity change, negative = inhibition, hits mostly inhibitors; 300,000 tested, 1.2% active; AID 540256, 2011; calls by dose curve; tested in HEK293 cells; note: potency is the fitted concentration of half-maximal effect; % is set by controls: 0 for no effect and ±100 for the full control effect; nearly all actives have a fitted effect of over 50% in size
Marburg entry inh: qHTS for inhibitors of binding or entry into cells for Marburg Virus; Marburg virus pseudotyped entry inhibition, cell reporter; Potency, µM (doses to about 37.8 µM), inactives show at the top dose activity change, negative = inhibition, usual class: inhibitors; AID 540276, 2011; 300,000 tested, 1.8% active; calls by dose curve; tested in HEK293 cells; note: potency is the fitted concentration of half-maximal effect; % is set by controls: 0 for no effect and ±100 for the full control effect
Pf growth 96h: Primary qHTS for delayed death inhibitors of the malarial parasite plastid, 96 hour incubation | Potency, µM (doses to about 28.7 µM), for the others: at the top dose activity change, negative = inhibition, actives largely listed as inhibitors | P. falciparum luciferase reporter growth, 96 h | 320,000 tested, 6.9% active | AID 504834, 2011; note: potency is the fitted concentration of half-maximal effect; % is set by controls: 0 for no effect and ±100 for the full control effect
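Readout is luminescence from an integrated firefly luciferase in P. falciparum. Red cells, 2% hematocrit and 0.05% parasitemia final, were cultured with compound through two parasite generations (96 hours) at 37 C, 5% CO2.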
Pf growth 48h: Primary qHTS for delayed death inhibitors of the malarial parasite plastid, 48 hour incubation; P. falciparum luciferase growth in erythrocytes, 48 h; Potency, µM (highest dose often 28.7 µM), without a hit: at the top dose activity change, negative = inhibition, hits mostly inhibitors; 310,000 tested, 5.9% active; note: potency is the fitted concentration of half-maximal effect; % is set by controls: 0 for no effect and ±100 for the full control effect
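Parasite viability was followed by luminescence of a genomically integrated firefly luciferase. Cultures held 0.1% parasitemia at 2% hematocrit (final), incubated under 5% CO2 at 37 C.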
Shiga toxin inh: A qHTS for Small Molecule Inhibitors of Shiga Toxin; inhibition, % at 38.7 µM; 290,000 tested, 9.2% active; Vero cells, Shiga toxin protein synthesis inhibition reporter; AID 2315, 2010; in the data active = inhibition mostly above about 28%, no sharp cut-off; inactive = mostly below about 43%; note: 0% is about no effect
Starred values were filed as active, the others as inactive; ? = inconclusive; / = no result shown; [ ] = another dose, or the depositor's remark. Only some compounds are listed: those with a hit (about 19% of all), similar ones and a draw of the others. Unless noted, calls come from the whole dose curve; as a rule, active = well fitted inhibition curve with a large enough effect; inconclusive = small, poorly fitted or top-dose-only effect, or another doubt; inactive = no such curve, though single readings can be large or run the other way.

SMILES	CHX counter	Lassa entry inh	Marburg entry inh	Pf growth 96h	Pf growth 48h	Shiga toxin inh
CC1(C)C=C(c2ccc(O)cc2)CC(C)(C)N1	-1	2%	5%	13µM*	4%	-5
C/C(CC(=O)Nc1ccccn1)=N\NC(=O)c1ccc2ccccc2c1	15*	3%	16%	1.9µM*	24%	28
CCCCC(O)(CCN1CCOCC1)c1ccc(Cl)cc1 (stereo unspecified)	-3	-1%	-26%	?	/	-20
O=C(CSc1nnc(SCc2ccc(Cl)cc2)s1)N/N=C/c1ccccc1C(=O)O	-3	/	/	32%	28%	18
COC(=O)[C@@]1(Cc2ccc(F)cc2)[C@H]2c3cc(C(=O)N(C)C)n(C[C@H](O)CO)c3C[C@H]2CN1C(=O)c1ccccc1	-1	-4%	-14%	?	-30%	-9
c1ccc2c(c1)nnn2-c1ncnc2sc3c(c12)CCCC3	14*	-11%[14.3 µM]	12%	3.3µM*	0%	28
COc1cc(/C=C/C(=O)OC2CC3CCC2(C)C3(C)C)ccc1O (stereo unspecified)	14*	/	/	3%	?	23
Nc1c(C(=O)Nc2cccc(Cl)c2)sc2nc3c(cc12)CN(Cc1ccccc1)CC3	/	2%[46.1 µM]	12%[46.1 µM]	/	/	/
Cc1ccc(NC(=O)COC(=O)Cc2c[nH]c3ccccc23)cc1C	/	/	/	-11%	34%	/
CC(C)n1cnc2c(NCc3ccccc3)nc(NCc3ccccc3)nc21	-2	/	/	9.3µM*	9.3µM*	15
CCC(CC)NC(=O)C1CC(=O)N(CCc2ccc(F)cc2)C1 (stereo unspecified)	-2	/	/	28%	2%	15
CC(C)(C)C(=O)Nc1ccc(NC(=O)c2ccco2)nc1	-12	?	?	23%	-88%	-28
CN(C)c1ccc(/C=N/NC(=O)COc2ccccc2)cc1	38*	?	-12%[46.1 µM]	34%	376%	44*
COc1ccc(OCCCC(=O)OC(C)C(=O)Nc2cccc(C(C)=O)c2)cc1 (stereo unspecified)	15*	1%	1%	53%	7%	-22
O=C(/C=C/c1ccc(S(=O)(=O)N2CCOCC2)cc1)N1CCN(c2ccc(F)cc2)CC1	-3	?	?	?	7.4µM*	-4
C/C(=N\NC(=O)c1ccc([N+](=O)[O-])c(C)c1)c1ccccc1Cl	28*	16%	6%	30%	19%	57*
CN(C)CCNc1nc2sc3c(c2c(=O)n1Cc1ccccc1)CCCCC3	-1	8%	10µM*	?	?	-6
COc1ccccc1-n1c(SCC(=O)Nc2cc(C)on2)nc2c([nH]c3ccccc32)c1=O	8	?	?	12µM*	-21%	10
CC(C)NC(=O)N(O)C1N(C(C)C)C(=O)N(Cc2ccc3c(c2)OCO3)C1(C)C (stereo unspecified)	3	11%	3%	14%	-7%	3
S=C(Nc1cccc(Cl)c1)N(CCCN1CCCC1)Cc1cccn1Cc1ccc(Cl)cc1	-6	?	?	?	?	-16
Cc1ccc(C(C#N)c2ccc(C(=O)c3ccc(F)cc3)cc2)cc1 (stereo unspecified)	11	10µM*	?	-5%	/	6
COc1ccc(NC(=S)N/N=C/c2ccc(F)cc2)cc1OC	30*	-25%	-9%[14.2 µM]	13%	?	46*
Cc1cc(N/N=C/c2ccccc2F)nc(NCc2ccccc2)n1	4	2%	?	?	?	74
COc1cc(C=O)c(Br)cc1OC1CCCC1	-5	2%	0%[46.1 µM]	-2%	/	-5
CC(C)N(CCNS(=O)(=O)c1ccc(Cl)cc1)C(C)C	-2	-4%	2%	22%	/	-5
SMILES	CHX counter	Lassa entry inh	Marburg entry inh	Pf growth 96h	Pf growth 48h	Shiga toxin inh
CCC1(C(=O)c2ccccc2)C(c2ccc([N+](=O)[O-])cc2)C1(C(=O)OC)C(=O)OC (stereo unspecified)	1	0%	?	18%	13µM*	-11
N#CC1(NC(=O)CSc2ccccn2)CCCCC1	/	0%[46.1 µM]	?	2%	-1%	/
CC1(C)SC(=S)N(/N=C/c2ccccc2O)C1N(O)C(=O)Nc1ccccc1 (stereo unspecified)	21*	-27%	?	38%	-27%	52*
CN(CC(=O)NCc1ccccn1)S(=O)(=O)c1cc(Cl)ccc1Cl	/	-2%	25%	45%	-3%	/
CC(=O)Nc1ccc(N2C(C(C)=O)=NN(c3ccccc3)C2c2cccs2)cc1 (stereo unspecified)	0	?	?	?	?	6
CCN(CCn1cccn1)C(=O)CCc1nnc(C2(c3ccc(Cl)cc3)CCC2)o1	41*	18%	?	28%	-10%	92*
CC1CCN(C(=O)CSc2ccc(-c3ccc4c(c3)OCCO4)nn2)CC1	20*	0%	7%[46.1 µM]	80%	30%	35
Cc1ccc(SCC(=O)NC(C)(C)C)cc1	28*	26%	10%	/	66%	133*
O=C(Nc1ccc2nsnc2c1)NC1CCCCC1	50*	?	0%	28%	/	72
C[C@@H]1CC=C[C@H]2[C@H]1C(=O)N(Cc1ccccc1)[C@H]2c1ccc(-c2ccc(N(C)C)cc2)cc1F	-1	/	/	?	?	2
O=C(Nc1ccccc1)C1C2/C=C\CCCCC21 (stereo unspecified)	19*	/	/	-10%	5%	43*
NS(=O)(=O)c1cc(C(=O)Nc2ccc3c(c2)OCCCO3)ccc1Cl	19*	1%[46.1 µM]	?	33%	57%	58*
CN(C)CCNc1nc2c(c(=O)[nH]c(=O)n2C)n1CC(O)COc1ccc(Cl)cc1 (stereo unspecified)	-3	2%	?	0%	-2%	-13
CN1C(=O)C(=Cc2ccc(OCCN(C)c3ccccn3)cc2)C(=O)N(C)C1=O	21*	/	/	26%	236%	37
O=[N+]([O-])c1ccc(N2CCOCC2)cc1NC(c1ccccc1)c1ccccc1	-2	-7%	?	2.1µM*	?	-3
COc1ccc(OC)c(CN2CCN(Cc3cc(OC)c(OC)c(OC)c3)CC2)c1	-2	/	/	13µM*	0%	/
CC(C)c1cc(CNC(=O)CCc2nnc(CCCc3ccccc3)o2)on1	30*	/	/	18%	-13%	58*
CN(C)c1ccc2c(c1)C(=NO)c1ccccc1-2	/	-3%	-10%	/	/	/

Screening data as filed in PubChem BioAssay.
